Laboratory results reported in PubChem BioAssay (NCI).
About 83,000 compounds went through this panel and 20% of them were active in at least one assay; those are over-represented in the sample as a whole.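 Activity criterion: percent growth below 10, measured after cells in 96-well plates were exposed to a single compound concentration for 48 hours.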 Values without a mark were called inactive. The source made the active and inactive calls.

How the values were obtained:
Assay in all cases: NCI-60 one-dose screen, 48 h (100 = growth as untreated, 0 = no growth, -100 = all killed)
Details in all cases: 10 µM unless noted
NCI-H23 lung = tested on: NCI-H23 lung
NCI-H226 lung = tested on: NCI-H226 lung
NCI-H322M lung = tested on: NCI-H322M lung
HOP-62 NSCLC = tested on: HOP-62 NSCLC
NCI-H460 lung = tested on: NCI-H460 lung
HOP-92 NSCLC = tested on: HOP-92 NSCLC
NCI-H522 lung = tested on: NCI-H522 lung
A549/ATCC NSCLC = tested on: A549/ATCC NSCLC
786-0 renal = tested on: 786-0 renal
COLO 205 colon = tested on: COLO 205 colon
DU-145 prostate = tested on: DU-145 prostate
K-562 leukemia = tested on: K-562 leukemia
MALME-3M melanoma = tested on: MALME-3M melanoma
MDA-MB-231 breast = tested on: MDA-MB-231 breast
SF-268 CNS = tested on: SF-268 CNS
SF-295 CNS = tested on: SF-295 CNS
SF-539 CNS = tested on: SF-539 CNS
UACC-257 melanoma = tested on: UACC-257 melanoma
M14 melanoma = tested on: M14 melanoma
RXF 393 renal = tested on: RXF 393 renal

SMILES	growth (NCI-H23 lung)	growth (NCI-H226 lung)	growth (NCI-H322M lung) [%]	growth (HOP-62 NSCLC)	growth (NCI-H460 lung)	growth (HOP-92 NSCLC)	growth (NCI-H522 lung)	growth (A549/ATCC NSCLC)	growth (786-0 renal)	growth (COLO 205 colon)	growth (DU-145 prostate)	growth (K-562 leukemia)	growth (MALME-3M melanoma)	growth (MDA-MB-231 breast)	growth (SF-268 CNS)	growth (SF-295 CNS)	growth (SF-539 CNS)	growth (UACC-257 melanoma)	growth (M14 melanoma)	growth (RXF 393 renal) [%]
O=S(=O)(O)c1cccnc1	115%	105%	84.6	114%	109%	142%	109%	125%	103%	105%	122%	105%	90.1%	103%	103%	108%	95.8%	123%	140%	
Clc1ncnc2nc[nH]c12	94.4%	96.3%	104	83.7%	103%	68.8%	70.5%	101%	101%	101%	91%	90.1%	106%	99%	95.8%	107%	86.4%	103%	97.5%	
O=c1cc(C(F)(F)F)[nH]c(=S)[nH]1	103%	112%	101	100%	112%	126%	99.4%	98.1%	104%	109%	109%	111%	96.6%		121%	98.3%	96.5%	99.2%	108%	104
COc1ccc(Br)c(C=O)c1	91.4%	84.5%	89.8	67.4%	101%	68.8%	98.2%	92.6%	69.3%	102%	88.1%	11.6%	66.2%		60.8%	65.7%	30.5%	79.7%		80.1
COc1ccc(C2CC(c3ccccc3)=Nc3ccccc3S2)cc1 (centres undefined)	98%	98.2%	90.3	98.7%	105%	87.1%	77.6%	111%	98.2%	97.1%	99.8%	77.9%	82.5%	98.9%	105%		111%	103%		
O=C(c1ccc(Cl)cc1)N1CCCCC1	95.6%	95.4%	106	96.7%	101%	97.4%	93.6%	95.4%	102%	104%	115%	97.2%	109%	94.4%	104%	99.2%	98.5%	94%	104%	
NS(=O)(=O)c1cc(=O)[nH]c(=O)[nH]1	114%	109%	93.7	107%	111%	172%	74.5%	115%	105%	117%	114%	131%	90.7%	115%	110%	109%	111%	113%	102%	
CCOC(=O)c1ccc(Nc2sc(C(=O)c3ccc(Br)cc3)c(N)c2C#N)cc1	45.4%	56%	37.9	24%	13.1%	40.1%	8.98% (active)	30.7%	22.8%	11.4%	10.8%	12.9%	31.8%	52.9%	33.5%	-11.1% (active)	-1.74% (active)	38.2%	29.4%	
Cn1c(=O)[nH]c2ccccc2c1=O	104%	109%	105	99.6%	111%	143%	96.6%	100%	97.5%	114%	104%	103%	100%		107%	94.4%	98.8%	102%	107%	102
Cc1ccc(NC(=S)N2CCOCC2)cc1C	107%	92.4%	85.5	99.7%	106%	95%	84.2%	96.8%	97%	118%	109%	95.4%	93.8%	99.9%	110%	96.2%	103%	93.5%	93.1%	
NC(CCl)=NCC12CC3CC(CC(C3)C1)C2	-7.12% (active)	-0.0494% (active)	20.1	-66.1% (active)	-57.6% (active)	-37.6% (active)	-58.7% (active)	-47.1% (active)	-80.2% (active)	-96% (active)	-42.7% (active)	-15.1% (active)	25.4%	-15.8% (active)	-3.73% (active)	26.4%	-11% (active)	-71.2% (active)	-61.3% (active)	
O=C(O)c1cc(I)ccc1O	103%	99%	95.7	100%	108%	121%	111%	93.3%	107%	127%	116%	114%	90.3%	110%	111%	105%	97.7%	104%	110%	
CC(C)(C)CC1(C)NC(=O)NC1=O (centres undefined)	103%	112%	126	99.1%	120%	107%	150%	120%	98.7%	135%	114%	126%	111%	118%	119%	108%	109%	114%	104%	
Ic1cccs1	97.7%	107%	105	99%	108%	121%	97.5%	98%	105%	117%	107%	102%	94.6%		99.3%	95.9%	101%	99.5%	104%	119
Cc1[nH]nc(C(N)=O)c1[N+](=O)[O-]	89.2%	87.6%	105	77.5%	98.9%	84.1%	106%	101%	103%	102%	103%	126%	94%		99.4%	99%	93.3%	93.7%	90.4%	86.9
C[n+]1cc2cc3c(cc2c2ccccc21)OCO3	42.7%	55.3%	39	33.7%	59.2%	82%	30.8%	15.1%	51.4%	75.6%	57.3%	49.1%	-0.635% (active)	90.1%	-0.333% (active)	9.18% (active)	38.8%	69.5%	81.4%	
O=C1C=CC(=O)C2=C1CCCC2	86.4%	79.6%	92	92.4%	95.9%	135%	94%	95.8%	107%	110%	101%	46.3%	91.9%		93.7%	104%	104%	95.6%	96.4%	103
NNc1ncnc2c1ncn2C1OC(CO)C(O)C1O (centres undefined)	66%	55.8%	40	15%	2.13% (active)	34.9%	20.1%	18%	35.9%	40.4%	19.3%	30.4%	122%	10.7%	50.3%	38.7%	90.9%	84.9%	31.6%	
